According to the supplement of paper PMC8728848:
The sample as a whole holds a higher share of the strongest signals than the screen did.

Experiments:
Test in all cases: glycan array binding signal (z-score within array); higher = stronger binding
Conditions in all cases: glycan notation: IUPAC condensed, linker removed
[1] = molecular target: GlcNAc(a1-4)Gal(b1-3)GlcNAc
In short: (§1)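 From the Consortium for Functional Glycomics database, 3228 arrays were curated, keeping only those whose protein sequence was available. Binding is given as a within-array Z-score averaged across arrays sharing a protein sequence and across linkers. Negative Z-scores can be read as non-binding.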

[2] = molecular target: GlcNAc(b1-2)[GlcNAc(b1-4)]Man(a1-3)[GlcNAc(b1-4)][GlcNAc(b1-2)Man(a1-6)]Man(b1-4)GlcNAc(b1-4)GlcNAc
In short: as §1

[3] = molecular target: GlcNAc(b1-2)[GlcNAc(b1-4)]Man(a1-3)[GlcNAc(b1-4)][GlcNAc(b1-2)[GlcNAc(b1-6)]Man(a1-6)]Man(b1-4)GlcNAc(b1-4)[Fuc(a1-6)]GlcNAc
In short: as §1

[4] = molecular target: GlcNAc(b1-2)[GlcNAc(b1-6)]Man(a1-6)[GlcNAc(b1-2)Man(a1-3)]Man(b1-4)GlcNAc(b1-4)[Fuc(a1-6)]GlcNAc
In short: as §1

[5] = molecular target: GlcNAc(b1-2)[GlcNAc(b1-6)]Man(a1-6)[GlcNAc(b1-4)][GlcNAc(b1-2)Man(a1-3)]Man(b1-4)GlcNAc(b1-4)GlcNAc
In short: as §1

GlcNAc(b1-3)Gal = molecular target: GlcNAc(b1-3)Gal
In short: as §1

GlcNAc(b1-3)GalNAc = molecular target: GlcNAc(b1-3)GalNAc
In short: as §1

[6] = molecular target: GlcNAc(b1-3)[GlcNAc(b1-6)]Gal(b1-4)GlcNAc
In short: as §1

[7] = molecular target: GlcNAc(b1-3)[GlcNAc(b1-6)]GalNAc
In short: as §1

GlcNAc(b1-6)GalNAc = molecular target: GlcNAc(b1-6)GalNAc
In short: as §1

[8] = molecular target: Man(a1-2)Man(a1-6)[Man(a1-3)]Man(a1-6)[Man(a1-2)Man(a1-2)Man(a1-3)]Man(b1-4)GlcNAc(b1-4)GlcNAc
In short: as §1

[9] = molecular target: Man(a1-3)[Man(a1-6)]Man(b1-4)GlcNAc(b1-4)[Fuc(a1-6)]GlcNAc
In short: as §1

[10] = molecular target: Neu5Ac(a2-3)Gal(b1-3)GalNAc6S
In short: as §1

[11] = molecular target: Neu5Ac(a2-3)Gal(b1-3)GlcNAc(b1-4)Gal(b1-4)Glc
In short: as §1

[12] = molecular target: Neu5Ac(a2-3)Gal(b1-3)GlcNAc6S
In short: as §1

[13] = molecular target: Neu5Ac(a2-3)Gal(b1-3)[GlcNAc(b1-6)]GalNAc
In short: as §1

[14] = molecular target: Neu5Ac(a2-3)Gal(b1-4)GlcNAc(b1-3)Gal(b1-4)GlcNAc(b1-3)Gal(b1-4)GlcNAc
In short: as §1

[15] = molecular target: Neu5Ac(a2-3)Gal(b1-4)GlcNAc(b1-3)Gal(b1-4)GlcNAc(b1-6)[Gal(b1-3)]GalNAc
In short: as §1

[16] = molecular target: Neu5Ac(a2-3)Gal(b1-4)GlcNAc(b1-3)[Neu5Ac(a2-3)Gal(b1-4)GlcNAc(b1-6)]GalNAc
In short: as §1

[17] = molecular target: Neu5Ac(a2-3)Gal(b1-4)GlcNAc(b1-6)GalNAc
In short: as §1

[18] = molecular target: Neu5Ac(a2-3)Gal(b1-4)[Fuc(a1-3)]GlcNAc(b1-3)Gal(b1-4)GlcNAc
In short: as §1

Neu5Ac(a2-3)GalNAc = molecular target: Neu5Ac(a2-3)GalNAc
In short: as §1

[19] = molecular target: Neu5Ac(a2-6)Gal(b1-4)GlcNAc(b1-2)Man(a1-3)[GlcNAc(b1-4)][Neu5Ac(a2-6)Gal(b1-4)GlcNAc(b1-2)Man(a1-6)]Man(b1-4)GlcNAc(b1-4)GlcNAc
In short: as §1

[20] = molecular target: Neu5Ac(a2-6)Gal(b1-4)GlcNAc(b1-2)Man(a1-3)[Neu5Ac(a2-6)Gal(b1-4)GlcNAc(b1-2)Man(a1-6)]Man(b1-4)GlcNAc(b1-4)GlcNAc
In short: as §1

[21] = molecular target: Neu5Ac(a2-6)Gal(b1-4)GlcNAc(b1-2)Man(a1-6)[Man(a1-3)]Man(b1-4)GlcNAc(b1-4)GlcNAc
In short: as §1

[22] = molecular target: Neu5Ac(a2-6)Gal(b1-4)GlcNAc(b1-3)Gal(b1-4)GlcNAc(b1-6)[Gal(b1-3)]GalNAc
In short: as §1

[23] = molecular target: Neu5Ac(a2-6)GlcNAc(b1-4)GlcNAc(b1-4)GlcNAc
In short: as §1

[24] = molecular target: Neu5Ac(a2-8)Neu5Ac(a2-3)Gal(b1-3)GalNAc(b1-4)[Neu5Ac(a2-8)Neu5Ac(a2-3)]Gal(b1-4)Glc
In short: as §1

[25] = molecular target: Neu5Ac(a2-8)Neu5Ac(a2-3)[GalNAc(b1-4)]Gal(b1-4)Glc
In short: as §1

[26] = molecular target: Neu5Ac(a2-8)Neu5Ac(a2-8)Neu5Ac(a2-3)[Gal(b1-3)GalNAc(b1-4)]Gal(b1-4)Glc
In short: as §1

[27] = molecular target: Neu5Ac(a2-8)Neu5Ac(a2-8)Neu5Ac(a2-8)Neu5Ac(a2-3)[GalNAc(b1-4)]Gal(b1-4)Glc
In short: as §1

[28] = molecular target: Neu5Gc(a2-3)Gal(b1-3)GlcNAc
In short: as §1

B1: Cohesin-marm-DC-ASGPR (protein)
chain: LDITSHHHHHHDDLDAVRIKVDTVNAKPGDTVRIPVRFSGIPSKGIANCDFVYSYDPNVLEIIEIEPGDIIVDPNPDKSFDTAVYPDRKIIVFLFAEDSGTGAYAITKDGVFATIVAKVKEGAPNGLSVIKFVEVGGFANNDLVEQKTQFFDGGVNVGDTTEPATPTTPVTTPTTTDDLDAASSKFQRDLVTLRTDFSNFTSNTLAEIQALTSQGSSLQETIASLKAEVEGHKQELQAGASELQEHNKQKAHLGRCPHTCVCPSSFVCVPVHSEILLRVQQLVQDLNKLSCQVAILKNNATTERTCCPINWVEHQGSCYWFSRSGKTWPEAERYCQLENTHLVVINSREEQNFVQAHLGSAYTWMGLSDPEGVWKWVDGTDYSSGFQNWKPGQPDDWQGHGLGGGEDCAHFHPDGRWNDDVCQRSYHWVCEAGLTQASQDSHAS
For B1, the “glycan array binding signal (z-score)” value [1] was -0.3, the “glycan array binding signal (z-score)” value [2] was -0.278 and the “glycan array binding signal (z-score)” value [3] was -0.313. The “glycan array binding signal (z-score)” value [4] was -0.298, the “glycan array binding signal (z-score)” value [5] was -0.311 and the “glycan array binding signal (z-score)” value (GlcNAc(b1-3)Gal) was -0.306. For the same binder, the “glycan array binding signal (z-score)” value (GlcNAc(b1-3)GalNAc) was -0.287, the “glycan array binding signal (z-score)” value [6] was -0.313 and the “glycan array binding signal (z-score)” value [7] was -0.291. For the same binder, the “glycan array binding signal (z-score)” value (GlcNAc(b1-6)GalNAc) was 4.74, the “glycan array binding signal (z-score)” value [8] was -0.287 and the “glycan array binding signal (z-score)” value [9] was -0.31. The “glycan array binding signal (z-score)” value [10] was -0.245, the “glycan array binding signal (z-score)” value [11] was -0.303 and the “glycan array binding signal (z-score)” value [12] was -0.277. The “glycan array binding signal (z-score)” value [13] was -0.303, the “glycan array binding signal (z-score)” value [14] was -0.288 and the “glycan array binding signal (z-score)” value [15] was -0.307. For the same binder, the “glycan array binding signal (z-score)” value [16] was -0.311, the “glycan array binding signal (z-score)” value [17] was 4.81 and the “glycan array binding signal (z-score)” value [18] was -0.244. The “glycan array binding signal (z-score)” value (Neu5Ac(a2-3)GalNAc) was -0.309, the “glycan array binding signal (z-score)” value [19] was -0.308 and the “glycan array binding signal (z-score)” value [20] was -0.126. For the same binder, the “glycan array binding signal (z-score)” value [21] was -0.314, the “glycan array binding signal (z-score)” value [22] was -0.308 and the “glycan array binding signal (z-score)” value [23] was -0.312. For the same binder, the “glycan array binding signal (z-score)” value [24] was -0.296, the “glycan array binding signal (z-score)” value [25] was 3.43 and the “glycan array binding signal (z-score)” value [26] was -0.305. The “glycan array binding signal (z-score)” value [27] was 5.27 and the “glycan array binding signal (z-score)” value [28] was -0.264.
